# Laboratory results: publication PMC5540273 (PLoS ONE, 2017)
# What was measured:
# Conditions in all cases: concentration: 1 μM, replicates: in singlicate; n = 1
# PCTK2 = system: T1, PCTK2
# T1 construct: gene CDK17
# PCTK3 = system: T2, PCTK3
# T2 construct: gene CDK18
# PDGFRA = system: PDGFRA
# PDGFRB = system: PDGFRB
# PDPK1 = system: PDPK1
# PFTAIRE2 = system: PFTAIRE2
# PFTK1 = system: T3, PFTK1
# T3 construct: gene CDK14
# PHKG1 = system: PHKG1
# PHKG2 = system: PHKG2
# PIK3C2B = system: PIK3C2B
# PIK3C2G = system: PIK3C2G
# PIK3CA = system: PIK3CA
# PIK3CB = system: PIK3CB
# PIK3CD = system: PIK3CD
# PIK3CG = system: PIK3CG
# PIK4CB = system: T4, PIK4CB
# T4 construct: gene PI4KB
# PIKFYVE = system: PIKFYVE
# PIM1 = system: PIM1
# PIM2 = system: PIM2
# PIM3 = system: PIM3
# 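Note: KINOMEscan kinase panel screen.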
SMILES,%Inh (PCTK2) [%],%Inh (PCTK3) [%],%Inh (PDGFRA) [%],%Inh (PDGFRB) [%],%Inh (PDPK1) [%],%Inh (PFTAIRE2) [%],%Inh (PFTK1) [%],%Inh (PHKG1) [%],%Inh (PHKG2) [%],%Inh (PIK3C2B) [%],%Inh (PIK3C2G) [%],%Inh (PIK3CA) [%],%Inh (PIK3CB) [%],%Inh (PIK3CD) [%],%Inh (PIK3CG) [%],%Inh (PIK4CB) [%],%Inh (PIKFYVE) [%],%Inh (PIM1) [%],%Inh (PIM2) [%],%Inh (PIM3) [%]
COc1cc(Nc2nccc(-c3c(-c4cccc(NC(=O)c5c(F)cccc5F)c4)nn4ccccc34)n2)cc(OC)c1OC [GSK323521],8,29,89,99.7,13,25,3,4,10,27,9,4,16,0,9,11,0,17,0,5
CCc1ccc(-c2ccc3c(c2)-c2c(cnn2C)S(=O)(=O)N3C)cc1,10,0,0,6,4,0,0,5,0,8,0,5,0,0,2,12,53,1,0,0
CCCCc1nn2ncccc2c1-c1ccnc(Nc2ccc(N3CCN(C)CC3)cc2)n1 [GW684941],37,16,98.8,100,0,0,0,20,4,66,0,0,0,41,0,74,51,0,0,0
Cn1cc(-c2ccc3c(c2)CCN3C(=O)Cc2cccc(Cl)c2)c2c(N)ncnc21 [GSK2606590],0,7,84,100,40,18,32,17,0,89,0,0,15,0,39,0,0,31,0,8
Cc1ccc(F)c(C(=O)Nc2cccc(-c3nn4ccccc4c3-c3ccnc(Nc4cccc(F)c4)n3)c2)c1F [GSK361061],0,16,6,99.7,11,18,11,14,6,0,0,0,0,0,0,0,0,24,0,7
COc1ccc(Nc2nccc(NCCNC(=O)c3cc4ccccc4s3)n2)cc1 [GSK1379896],0,0,0,15,8,14,18,0,2,0,0,0,32,0,0,0,0,8,0,2
COc1cc2c(cc1OCCN1CCNCC1)ncc1c3ccc(C#N)cc3[nH]c21,9,0,96.4,89,9,53,9,98.7,99.3,0,0,8,0,3,31,33,14,10,92.2,52
CCn1c(-c2nonc2N)nc2c(C#CC(C)(C)O)nc(OC[C@H](N)c3ccccc3)cc21 [GSK943949],0,0,11,5,0,0,0,0,5,0,11,0,0,0,0,0,60,0,23,0
Clc1ccc(-c2nn3ncccc3c2-c2ccnc(Nc3ccc4c(c3)OCCO4)n2)cc1 [GW829116],0,0,24,99.9,0,0,0,0,0,0,0,0,0,0,0,0,25,13,6,0
Cc1cccc(Nc2nc(N[C@H]3CCNC3)ncc2C(N)=O)c1.Cl [GSK2197149],7,34,58,89,7,7,15,66,68,0,0,0,0,0,0,8,0,28,68,76
CC(C)c1nc(-c2cccc(NS(=O)(=O)c3c(F)cccc3F)c2F)c(-c2ccnc(Nc3ccc(N4CCOCC4)nc3)n2)s1 [GSK2008607],100,100,90,100,0,94.6,98.7,0,0,49,0,6,0,0,0,0,31,11,0,0
O=C(Nc1n[nH]c2nc(-c3ccc(O)cc3)ccc12)C1CC1 [SB-710363],56,6,48,32,5,28,14,5,0,0,0,0,0,0,2,20,0,45,89,81
COCCOCCOc1cc2ncc3c4ccc(C#N)cc4[nH]c3c2cc1OC,6,13,98.2,92.9,34,48,21,94.5,97.7,0,12,0,0,0,0,0,47,29,94,49
CC(=O)N1CCN(c2ccc(Nc3nccc(-c4sc(C(C)C)nc4-c4cccc(NS(=O)(=O)c5cccc(Cl)c5)c4)n3)cn2)CC1 [GSK1660437],99.9,100,73,99,0,49,57,0,0,0,0,0,13,0,0,0,0,0,0,89
c1ccc(-c2cnc3nccnn23)cc1 [AH20685],0,15,0,23,0,0,0,40,0,0,0,0,0,0,0,0,0,0,0,9
O=c1[nH]cc(-c2ccc(N3CCOCC3)cc2)c2sc(-c3cn[nH]c3)cc12 [GSK2276055],28,15,32,63,0,34,42,0,6,9,0,21,11,3,21,8,31,77,51,67
COc1cccc(NC(=O)NC2CCN(c3ccnc(Nc4cc(OC)c(OC)c(OC)c4)n3)C2)c1 (centres unmarked) [GSK1379763],25,21,28,83,0,9,5,0,0,0,0,0,0,51,8,78,0,0,0,0

SMILES,%Inh (PCTK2) [%],%Inh (PCTK3) [%],%Inh (PDGFRA) [%],%Inh (PDGFRB) [%],%Inh (PDPK1) [%],%Inh (PFTAIRE2) [%],%Inh (PFTK1) [%],%Inh (PHKG1) [%],%Inh (PHKG2) [%],%Inh (PIK3C2B) [%],%Inh (PIK3C2G) [%],%Inh (PIK3CA) [%],%Inh (PIK3CB) [%],%Inh (PIK3CD) [%],%Inh (PIK3CG) [%],%Inh (PIK4CB) [%],%Inh (PIKFYVE) [%],%Inh (PIM1) [%],%Inh (PIM2) [%],%Inh (PIM3) [%]
CC(C)(C)c1ccc2nccc(Nc3cccc(O)c3)c2c1 [GW856795],0,0,81,1,96.3,0,0,0,9,38,25,0,0,3,33,0,42,7,0,0
O=C(Nc1cccc(-c2nn3ncccc3c2-c2ccnc(Nc3ccccc3)n2)c1)c1c(F)cccc1F [GSK198271],0,17,65,100,0,23,0,0,0,0,0,0,0,0,0,6,0,16,0,5
C[C@@H]1CC[C@@H](C(=O)Nc2ccccc2)CN1c1cc(-c2ccc3c(N)n[nH]c3c2)nc(N)n1 [GSK2286062],13,10,0,23,64,7,29,0,21,0,0,0,0,0,2,0,0,31,0,4
COc1cccc(C(=O)Nc2cccc(Oc3ccc4nc(NC(=O)C5CC5)cn4n3)c2)c1,0,12,99.9,100,0,8,4,0,0,0,1,0,0,0,0,0,0,9,11,17
COc1ccc(-c2coc3ccc(-c4nnc(SCc5ccc(OC)c(C(F)(F)F)c5)o4)cc23)cc1,9,9,23,16,12,0,19,3,4,0,13,0,27,11,0,0,0,0,18,4
O=C(Nc1ccccc1F)NC1CCN(c2ccnc(Nc3ccc(F)cc3)n2)CC1 [GSK1379800],0,0,0,11,0,5,15,0,0,0,0,1,0,0,3,0,0,0,0,0
Cn1cc(-c2[nH]c3cc(NC(=O)[C@H](N)C4CCCCC4)cc4c3c2C=NNC4=O)cn1,0,0,99.7,100,75,5,5,65,23,49,0,0,9,6,0,0,1,39,0,46
Cc1ccc(C(=O)N2CC[C@@H](O)C2)cc1-n1c(C)cc(OCc2ccc(F)cc2F)c(Br)c1=O,0,7,4,77,30,2,12,0,0,0,0,0,0,0,0,0,28,0,7,1
CN1CCN(Cc2cccc(-c3ccc4c(Nc5ccc(Oc6ccccc6)cc5)ccnc4c3)c2)CC1 [GW578342],69,20,94.3,98.9,0,14,23,1,0,0,0,0,0,30,1,0,16,0,0,0
COc1ccc(Nc2nccc(N3CCC(NC(=O)Nc4cccc(OC)c4)C3)n2)cc1 (centres unmarked) [GSK1379742],0,21,0,23,15,10,2,17,0,13,0,0,0,0,0,1,0,0,0,3
Cl.c1ccc(-c2ccc3c(Nc4ccc5[nH]ncc5c4)ccnc3c2)nc1 [GW440137],14,20,90,89,0,12,19,0,0,3,0,6,0,2,5,0,7,0,0,9
Cl.Cl.NCC(NC(=O)c1cc(-c2ccccc2)c(-c2ccnc3[nH]ccc23)s1)c1ccccc1 (centres unmarked) [GSK1321561],0,0,0,45,20,6,17,0,0,0,0,0,0,0,4,0,0,0,0,0
COc1cc(Nc2nccc(-c3c(-c4cccc(NC(=O)c5c(F)cccc5F)c4)nn4ncccc34)n2)cc(OC)c1OC [GSK327238],0,5,90.2,100,16,4,5,0,3,0,0,2,3,0,6,0,0,0,0,0
Cc1ccc(S(=O)(=O)Nc2ccc(Nc3nccc(Nc4cccc5[nH]ncc45)n3)cc2)cc1 [GSK581271],0,12,0,73,0,12,10,0,0,0,0,0,0,0,5,77,0,11,0,0
Cc1cccc(NC(=O)Nc2ccc(Oc3ncnc4ccn(C)c34)cc2)c1,0,0,99.7,100,0,0,0,0,0,0,0,0,0,0,0,0,40,0,0,0
Cc1ccc(C)c(NC(=O)NC2CCN(c3ccnc(Nc4ccc(F)cc4)n3)C2)c1 (centres unmarked) [GSK1379720],0,10,0,4,0,4,0,0,0,0,0,0,0,8,0,0,0,15,0,0
CC(=O)Nc1nc2cnc(Nc3cc(NC(=O)c4cccc(C5(C#N)CC5)c4Cl)ccc3C)nc2s1,9,0,97.7,100,1,23,0,12,17,0,27,0,12,14,0,0,0,2,4,0
